In PubChem BioAssay (NCI):
This is part of a sample that, as a whole, favours compounds with a hit. Of some 79,000 tested, about 15% had one in any assay. Active and inactive are the calls of the source. No stated cut-off is given here; in the data, active means growth inhibition above about 70%; inactive means the rest.

Assay: NCI Yeast Anticancer Drug Screen. Data for the mlh1 strain (AID 171);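 further: 0% = growth of vehicle-treated control cultures of the same strain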
Conditions: S. cerevisiae mlh1 strain growth inhibition, stronger effect = higher value
Description: Growth inhibition of yeast strains with defined genetic alterations is measured as a screen for potential anti-cancer activity. Selected strains with alterations in DNA damage repair or cell cycle control were exposed to compounds and growth inhibition was measured relative to vehicle treated controls. The strain used in this assay is mlh1

Measured: growth inhibition

COc1cc2ccccc2c2cc([N+](=O)[O-])oc12
inactive: at 1.2 µM 7% | at 3.7 µM 10% | at 11.0 µM 21% | at 33.0 µM 41% | at 100.0 µM 60%

O=C1c2ccc3ccccc3c2CCC1N1CCCCC1 (stereo not given)
inactive: at 1.2 µM -1% | at 3.7 µM 7% | at 11.0 µM 22%
active: at 33.0 µM 81% | at 100.0 µM 98%

OCC(O)C(O)CO (stereo not given) (tested in a mixture with another compound)
inactive: at 1.2 µM 8% | at 3.7 µM -1% | at 11.0 µM -5% | at 33.0 µM -5% | at 100.0 µM -3%

CCCCCCCCCC[Se]C#N
inactive: at 1.2 µM -1% | at 3.7 µM 0% | at 11.0 µM 6% | at 33.0 µM 26%
active: at 100.0 µM 90%

Cc1ccc2nc3sc(=O)sc3nc2c1
inactive: at 1.2 µM 27% | at 3.7 µM 50%
active: at 11.0 µM 98% | at 33.0 µM 98% | at 100.0 µM 95%

C[C@]12CC[C@H](O)CC1=CC[C@@H]1[C@@H]2CC[C@]2(C)C(=O)CC[C@@H]12
inactive: at 1.2 µM -51% | at 3.7 µM -81% | at 11.0 µM -49% | at 33.0 µM 37%
active: at 100.0 µM 97%

CC1=C(CO)C2=C(C)C3(CC3)[C@@](C)(O)C(=O)C2=C1
inactive: at 1.2 µM -1% | at 3.7 µM 0% | at 11.0 µM 1% | at 33.0 µM 3% | at 100.0 µM 8%

CC1(C)N=C(N)N=C(N)N1c1cccc(N)c1.[Sn]
inactive: at 1.2 µM 11% | at 3.7 µM 22% | at 11.0 µM 16% | at 33.0 µM 29% | at 100.0 µM 44%
